Only some compounds are listed: those with a hit (about 20% of all), similar ones and a draw of the others.
Cycloheximide cs: Cycloheximide Counterscreen for Small Molecule Inhibitors of Shiga Toxin | cell reporter, cycloheximide protein synthesis inhibition counterscreen | max response, % | hit rate 12% among 300,000 | AID 2314, 2010; in the data active = max response mostly above about 13%, no sharp cut-off; inactive = mostly below about 14%; also: read at 38.3 µM for the half of the compounds with a filed dose; 0% is about no effect
Pf growth 96h: Primary qHTS for delayed death inhibitors of the malarial parasite plastid, 96 hour incubation | Potency, µM (titrated, usually from 28.7 µM), for the others: at the top dose activity change, negative = inhibition, most hits filed as inhibitors | P. falciparum luciferase reporter growth, 96 h | hit rate 6.9% among 320,000; also: potency is read from the fitted curve at half-maximal effect; % is scaled to controls: 0 for no effect and ±100 for the full control effect
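Compounds incubated with erythrocytes infected by luciferase-expressing P. falciparum (2% hematocrit, 0.05% parasitemia final) for 96 hours, 37 C in 5% CO2. Growth inhibition scored as decreased luciferase luminescence.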
Shiga toxin inh: A qHTS for Small Molecule Inhibitors of Shiga Toxin | inhibition, % at 38.7 µM | Vero cells, Shiga toxin protein synthesis inhibition reporter | hit rate 9.2% among 290,000; in the data active = inhibition mostly above about 28%, no sharp cut-off; inactive = mostly below about 43%; also: 0% is about no effect
Pf growth 48h: Primary qHTS for delayed death inhibitors of the malarial parasite plastid, 48 hour incubation; P. falciparum luciferase growth in erythrocytes, 48 h; Potency, µM (doses to about 28.7 µM), for inactives: at the top dose activity change, negative = inhibition, actives largely listed as inhibitors; hit rate 5.9% among 310,000; AID 504832, 2011; also: potency is read from the fitted curve at half-maximal effect; % is scaled to controls: 0 for no effect and ±100 for the full control effect
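Read-out is firefly luciferase luminescence from an integrated reporter in P. falciparum, so falling signal marks reduced parasite growth. Infected erythrocytes were at 2% hematocrit and 0.1% parasitemia (final) in Albumax-supplemented RPMI 1640.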
HCMV antiviral: qHTS Assay for inhibitors of the human cytomegalovirus (HCMV). hit rate 4.5% among 410,000. HFF cells, HCMV-luciferase reporter, 72 h; active compounds read low. activity change, negative = inhibition, % at 57.5 µM; in the data active = activity change below about -60%; inconclusive = no clear call, values can overlap the other calls; inactive = above about -39%; also: % is scaled to controls: 0 for no effect and ±100 for the full control effect
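Cell-based, HFFs, 1000 cells/well, 16 h 37C; cpds in DMSO + HCMV-luc, MOI 1 PFU/cell; 72 h 37C; OneGlo luminescence after 5 min RT; norm. to buffer vs Salinomycin 10uM.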
Numbers without * were called inactive; [ ] = another dose, or the depositor's remark. Unless noted, calls follow the shape of the dose curve; as a rule, active = well fitted inhibition curve with a large enough effect; inconclusive = small, poorly fitted or top-dose-only effect, or another doubt; inactive = no such curve, though single readings can be large or run the other way.

How did Cc1ccc2c(c1)c1c(c(=O)n(Cc3ccccc3)c(=O)n1Cc1cccc(C(F)(F)F)c1)n2C do in these assays?
HCMV antiviral: 34.4

How did NC(=O)CSc1nnc(-c2ccc3c(c2)OCO3)o1 do in these assays?
Cycloheximide cs: 27.9*; Pf growth 96h: 175.1%; Shiga toxin inh: 75.1*; Pf growth 48h: 424.6%; HCMV antiviral: 1.2

How did Cc1ccc(N2C(=O)CS(=O)(=O)C23C(=O)N(Cc2cccc(F)c2)c2ccccc23)cc1Cl (configuration not stated) do in these assays?
HCMV antiviral: -9.8

Results for CCn1c2ccccc2c2cc(/C=N/NC(=O)c3cc(O)cc(O)c3)ccc21 ?
Cycloheximide cs: 4.1; Pf growth 96h: 15.4%; Shiga toxin inh: 6.4; Pf growth 48h: inconclusive; HCMV antiviral: -16.1

What do the screens show for `CC1CCCCC12NC(=O)N(Cc1cc(=O)n3ccsc3n1)C2=O` (configuration not stated)?
Cycloheximide cs: 30.5*; Pf growth 96h: -3.3%; Shiga toxin inh: 2.4; Pf growth 48h: -1.7%; HCMV antiviral: -14.5

How did COc1ccccc1NC(=O)CCCN1C(=O)C2CC=CCC2C1=O (configuration not stated) do in these assays?
Cycloheximide cs: -2.7; Pf growth 96h: 6.57µM*; Shiga toxin inh: -0.9; Pf growth 48h: 9.2%; HCMV antiviral: 38.3

Results for CCOC(=O)[C@]12Cc3cc(OC)ccc3[C@H]1N(C(C)C)C(=O)c1cc(OC)ccc12 ?
HCMV antiviral: -100.0*

Results for Cc1c(NC(=O)c2cc(-n3cnnc3)ccc2Cl)cccc1-c1nc2ccccc2o1 ?
Cycloheximide cs: 18.2*; Pf growth 96h: inconclusive; Shiga toxin inh: 25.7; Pf growth 48h: -5.2%; HCMV antiviral: 38.1

What do the screens show for `CCCCC[C@H](O)/C=C\[C@H]1[C@H](C/C=C\CCCC(=O)O)[C@@H](O)C[C@H]1O` (tested in a mixture with another compound)?
Pf growth 96h: inconclusive; Pf growth 48h: -6.7%[12.8 µM]

How did CCOC(=O)C(=O)CC(=O)c1ccc2c(c1)OCCO2 do in these assays?
Cycloheximide cs: 29.6*; Pf growth 96h: inconclusive; Shiga toxin inh: 50.5; Pf growth 48h: 16.7%; HCMV antiviral: -3.1

What do the screens show for `O=[N+]([O-])c1ccc(S(=O)(=O)Nc2nc3ccccc3nc2Nc2ccccc2)cc1`?
Cycloheximide cs: -0.7; Pf growth 96h: 15.7%; Shiga toxin inh: -11.6; Pf growth 48h: inconclusive; HCMV antiviral: -80.5*

Results for Cc1noc(C)c1C(=O)Nc1ccc(N(C)C)cc1 ?
Cycloheximide cs: -4.8; Pf growth 96h: 38.2%; Shiga toxin inh: -12.3; Pf growth 48h: 1.7%; HCMV antiviral: 47.6

Results for Oc1ccccc1CNCCCNCc1ccccc1O ?
Cycloheximide cs: -2.4; Pf growth 96h: 238.3%; Shiga toxin inh: -6.8; Pf growth 48h: 8.28µM*; HCMV antiviral: 44.3

What do the screens show for `CCCS(=O)(=O)c1nc(S(=O)(=O)c2ccc(C)cc2)c(N2CCN(CC)CC2)s1`?
Cycloheximide cs: -2.8; Pf growth 96h: 2.7%; Shiga toxin inh: -3.6; Pf growth 48h: -18.4%; HCMV antiviral: -80.3*

How did Cc1ccc(Cl)cc1NC(=O)c1cc(CN2CCCC2)on1 do in these assays?
HCMV antiviral: 5.0

What do the screens show for `O=C(Nc1cccc(-c2cc3ccccc3oc2=O)c1)c1ccc(Br)o1`?
Cycloheximide cs: -2.1; Pf growth 96h: inconclusive; Shiga toxin inh: -1.9; Pf growth 48h: 26.1%; HCMV antiviral: -38.5

How did COc1ccc(-c2noc(COc3ccccc3OC)n2)cc1OC do in these assays?
Cycloheximide cs: 12.5*; Pf growth 96h: 22.0%; Shiga toxin inh: 50.1*; Pf growth 48h: 7.2%; HCMV antiviral: -18.2

What do the screens show for `CCOC(=O)c1c(C)[nH]c(C(=O)NNC(=O)c2ccccc2F)c1C`?
HCMV antiviral: 96.7

How did COC(=O)c1ccc(Sc2ccccn2)c([N+](=O)[O-])c1 do in these assays?
Cycloheximide cs: 11.2; Pf growth 96h: inconclusive; Shiga toxin inh: -8.4; Pf growth 48h: 14.0%; HCMV antiviral: 23.9

What do the screens show for `O=C(COc1cccnc1[N+](=O)[O-])N1CCC(Cc2ccccc2)CC1`?
HCMV antiviral: -75.8*

What do the screens show for `COc1ccc(N(CC(=O)NCc2ccccc2C)S(=O)(=O)c2ccc(C)cc2)cc1OC`?
Cycloheximide cs: -1.3; Pf growth 96h: 48.3%; Shiga toxin inh: -2.9; Pf growth 48h: inconclusive; HCMV antiviral: -19.0

What do the screens show for `Cc1c(NS(=O)(=O)c2ccccc2)c(=O)n(-c2ccccc2)n1C`?
Cycloheximide cs: -3.8; Pf growth 96h: -0.2%; Shiga toxin inh: -4.1; Pf growth 48h: 8.8%; HCMV antiviral: -10.3

How did COc1ccc(C(=O)C2CCCN(Cc3cn[nH]c3-c3ccc(F)cc3)C2)cc1OC (configuration not stated) do in these assays?
Cycloheximide cs: -2.0; Pf growth 96h: 6.1%; Shiga toxin inh: 11.6; Pf growth 48h: -7.0%; HCMV antiviral: -26.6

How did Cc1ccccc1OCC(=O)N(Cc1nc(-c2ccccc2)no1)C(C)C do in these assays?
Cycloheximide cs: -0.5; Pf growth 96h: -7.7%; Shiga toxin inh: -1.0; Pf growth 48h: inconclusive; HCMV antiviral: -18.4

Results for CON(C)S(=O)(=O)c1cccc(C(=O)N(CC(=O)Nc2ccccc2C(F)(F)F)Cc2ccco2)c1 ?
HCMV antiviral: -18.0

What do the screens show for `C=CCNC(=S)Nc1ccc(Cl)cc1`?
Cycloheximide cs: 10.1; Pf growth 96h: 29.8%; Shiga toxin inh: 12.3; Pf growth 48h: 0.0%; HCMV antiviral: 33.8

Results for O=C(CCl)N1CCN(S(=O)(=O)Cc2ccccc2)CC1 ?
Pf growth 96h: 13.1µM*; Pf growth 48h: inconclusive; HCMV antiviral: -76.2*

What do the screens show for `C/C(=N\NC(=O)c1c[nH]c2ccccc12)c1ccccn1`?
Cycloheximide cs: 31.9*; Pf growth 96h: inconclusive; Shiga toxin inh: 146.9*; Pf growth 48h: inconclusive; HCMV antiviral: -82.3*

Results for O=C(Nc1cccc(C(=O)OCc2cc(=O)n3nc(C4CC4)sc3n2)c1)c1ccc(F)cc1 ?
HCMV antiviral: 79.0

How did COc1ccc(OC)c(Nc2nc(-c3sc(C)nc3C)cs2)c1 do in these assays?
Cycloheximide cs: 11.0; Pf growth 96h: -17.2%; Shiga toxin inh: 48.7; Pf growth 48h: 14.7µM*; HCMV antiviral: -15.6

Results for N#Cc1cc2c(nc1SCC(=O)N1CCOCC1)CCCCC2 ?
Cycloheximide cs: 42.0*; Shiga toxin inh: 101.4*; Pf growth 48h: 238.8%; HCMV antiviral: -77.1*

Results for Fc1cccc(NC(=S)N2CCc3ccccc32)c1 ?
Cycloheximide cs: 30.8; Pf growth 96h: -10.1%; Shiga toxin inh: 35.8; Pf growth 48h: 28.4%; HCMV antiviral: 27.2

Results for Cc1ccc(NC(=O)Cn2nnc3ccccc32)c(C)c1 ?
Cycloheximide cs: 3.1; Pf growth 96h: inconclusive; Shiga toxin inh: -3.3; Pf growth 48h: 15.1%; HCMV antiviral: -36.1

What do the screens show for `Cc1ccc(-c2nc(CS(=O)CC(=O)NCc3ccccc3Cl)c(C)o2)cc1` (configuration not stated)?
HCMV antiviral: -10.3
